Measurements as given in PubChem BioAssay.
Active and inactive are the calls of the source.

Tests used:
[1] = system: Wnt5a (protein binding on small-molecule microarray); experiment: Wnt5a binders on small-molecule microarray, primary screen, biophysical, 635/667 nm fluorescence (AID 1142); settings: 635 nm fluorescence, higher = more signal;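 further: fluorescence read at 667 nm with signal to noise per printed feature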
[2] = cell viability in Huh7 cells, primary screen, cytotoxicity control for HCV replication inhibitor project, CellTiter-Glo luminescence, basal, 48 h (AID 1143); settings: Huh7 HCV replicon, higher = more signal, called active from +8 up or from −8 down;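 further: Huh7 hepatoma cells carrying a hepatitis C replication reporter with no stimulus; test concentration not given here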
[3] = CREB reporter modulators without forskolin, primary screen, cell-based, PC12, CRE-LacZ reporter, unstimulated (AID 1145); settings: no forskolin, luminescence, 4.5 h, higher = more signal, called active from +8 up or from −8 down
[4] = CREB reporter modulators under forskolin, primary screen, cell-based, PC12, CRE-LacZ reporter, forskolin-stimulated (AID 1146); settings: luminescence, 4.5 h, higher = more signal, called active from +8 up or from −8 down;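 further: PC12 cells with 6xCRE LacZ reporter stimulated by forskolin 10 µM; beta-galactosidase reporter signal reflecting CREB driven transcription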
[5] = molecular target: Streptavidin (Streptomyces avidinii) (UniProt P22629); experiment: streptavidin binders on small-molecule microarray, primary screen, artefact control for SMM compound annotation, biophysical, 635/667 nm fluorescence (AID 1147); settings: streptavidin binding, higher = more signal;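 further: signal reflects streptavidin binding to arrayed compounds as a control protein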
Streptavidin (Streptomyces avidinii), sequence (P22629 whole entry, looked up): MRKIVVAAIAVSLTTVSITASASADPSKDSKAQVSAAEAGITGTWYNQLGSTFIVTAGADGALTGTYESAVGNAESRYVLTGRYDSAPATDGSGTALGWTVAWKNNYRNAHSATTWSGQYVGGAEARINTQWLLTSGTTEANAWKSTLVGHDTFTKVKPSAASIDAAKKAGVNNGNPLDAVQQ

[6] = small-molecule binders of probe aInhba, primary screen, biochemical, small-molecule microarray, 635/667 nm fluorescence (AID 1148); settings: higher = more signal;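 further: score merges 667nm spot fluorescence with signal-to-noise for antibody binding to printed compounds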
Torsin-1A (Homo sapiens) [7] = molecular target: Torsin-1A (Homo sapiens) (UniProt O14656); experiment: torsin A binders from cell lysate, primary screen, small-molecule microarray, wild-type, 635/667 nm (AID 1149); settings: COS7 hTOR1A-WT lysate, 635 nm fluorescence, higher = more signal
Torsin-1A (Homo sapiens), sequence (O14656 whole entry, looked up): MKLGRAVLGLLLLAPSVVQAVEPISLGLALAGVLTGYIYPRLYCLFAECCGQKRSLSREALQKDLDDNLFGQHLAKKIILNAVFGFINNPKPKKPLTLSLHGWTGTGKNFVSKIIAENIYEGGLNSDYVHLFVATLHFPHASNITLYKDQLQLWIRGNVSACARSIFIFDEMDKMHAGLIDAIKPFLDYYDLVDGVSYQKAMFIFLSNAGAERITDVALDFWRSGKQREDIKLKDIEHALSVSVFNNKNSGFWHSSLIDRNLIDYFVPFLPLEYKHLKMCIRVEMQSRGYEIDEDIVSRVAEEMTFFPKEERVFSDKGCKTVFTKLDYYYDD

Torsin-1A (Homo sapiens) [8] = molecular target: Torsin-1A (Homo sapiens) (UniProt O14656); experiment: small-molecule binders of mutant TOR1A in lysate, primary screen, cell lysate, small-molecule microarray, COS7 lysate, 635/667 nm fluorescence (AID 1150); settings: COS7 hTOR1A mutant lysate, 635 nm fluorescence, higher = more signal;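 further: score pools 667 nm emission and signal to noise measuring lysate protein binding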
[9] = system: Sonic hedgehog protein (Shh); experiment: small-molecule binders of Shh protein, primary screen, biochemical, small-molecule microarray, 635/667 nm fluorescence (AID 1151); settings: small-molecule microarray binding, 635 nm fluorescence; higher = more signal;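 further: Shh protein binding to compounds spotted on small-molecule microarray slides; score combines spot fluorescence intensity with signal-to-noise across triplicate slides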
[10] = E. coli DRC41 culture turbidity changes, primary screen, E. coli filamentation inducer project, strain DRC41, OD650, 48 h (AID 1152);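 further: E. coli MC1000 strain DRC41 lacking acrAB efflux pump and sulA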; settings: E. coli DRC41 (acrAB sulA), higher = more signal, called active from +8 up or from −8 down
[11] = small-molecule binders of probe aLefty1, primary screen, biochemical, small-molecule microarray, 635/667 nm fluorescence (AID 1153); settings: higher = more signal;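 further: score merges spot fluorescence with signal-to-noise ratio from the scanned slide images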
[12] = PSAC antagonists in infected red cells, primary screen, cell-based, P. falciparum Indochina, OD700, 1 h (AID 1154); settings: P. falciparum Indochina infected RBC osmotic lysis, higher = more signal, called active from +8 up or from −8 down
[13] = PSAC antagonists in infected red cells, primary screen, cell-based, P. falciparum Indochina, OD700, 2 h (AID 1155);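 further: lysis reports solute entry through the parasite surface anion channel PSAC; channel blockers reduce lysis of infected cells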; settings: P. falciparum Indochina infected erythrocytes, osmotic lysis OD700; higher = more signal, called active from +8 up or from −8 down
[14] = osmotic lysis modulators in infected erythrocytes, primary screen, PSAC antagonist project, cell-based, P. falciparum Indochina, OD700, 3 h (AID 1156); settings: higher = more signal, called active from +8 up or from −8 down
[15] = PSAC antagonists in infected red cells, primary screen, cell-based, P. falciparum Indochina, OD700, 18 h (AID 1157); settings: P. falciparum Indochina infected erythrocytes, osmotic lysis OD700, 18 h; higher = more signal, called active from +8 up or from −8 down
[16] = modulators of S6 phosphorylation in cells, primary screen, cell-based, A549, cytoblot, luminescence, serum-stimulated (AID 1158); settings: A549 phospho-S6 cytoblot, 5 h, higher = more signal;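 further: serum-stimulated A549 lung adenocarcinoma cells; signal is phosphorylated S6 detected by cytoblot immunostaining with HRP secondary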
[17] = molecular target: NADPH oxidase 2 (Homo sapiens) (UniProt P04839); experiment: NOX2-dependent H2O2 signal modulators, primary screen, NOX inhibitor project, cell-based, HEK293-NOX2, PMA-stimulated, Amplex Red fluorescence (AID 1159); settings: 45 min, higher = more signal, called active from +8 up or from −8 down; further: test concentration not given here
NADPH oxidase 2 (Homo sapiens), sequence (P04839 whole entry, looked up): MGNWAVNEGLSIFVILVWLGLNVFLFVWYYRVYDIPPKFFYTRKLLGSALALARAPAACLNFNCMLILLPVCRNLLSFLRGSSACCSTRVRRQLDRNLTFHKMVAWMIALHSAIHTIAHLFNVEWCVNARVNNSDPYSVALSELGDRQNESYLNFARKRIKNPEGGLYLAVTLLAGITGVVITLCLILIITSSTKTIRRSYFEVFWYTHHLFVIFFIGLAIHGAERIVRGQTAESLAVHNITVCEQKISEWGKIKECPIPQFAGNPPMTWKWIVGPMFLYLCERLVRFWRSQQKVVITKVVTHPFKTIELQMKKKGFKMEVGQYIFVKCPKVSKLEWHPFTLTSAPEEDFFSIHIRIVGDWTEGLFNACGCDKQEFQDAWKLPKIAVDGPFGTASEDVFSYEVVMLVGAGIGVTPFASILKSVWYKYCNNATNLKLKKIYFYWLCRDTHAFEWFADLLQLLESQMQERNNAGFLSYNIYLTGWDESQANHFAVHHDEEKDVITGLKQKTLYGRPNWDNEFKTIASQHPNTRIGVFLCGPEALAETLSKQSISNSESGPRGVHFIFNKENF

[18] = molecular target: NADPH oxidase 4 (Homo sapiens) (UniProt Q9NPH5); experiment: NOX4-dependent H2O2 signal modulators, primary screen, NOX inhibitor project, cell-based, HEK293-NOX4, tetracycline-induced, Amplex Red fluorescence (AID 1160); settings: 45 min, higher = more signal, called active from +8 up or from −8 down
NADPH oxidase 4 (Homo sapiens), sequence (Q9NPH5 whole entry, looked up): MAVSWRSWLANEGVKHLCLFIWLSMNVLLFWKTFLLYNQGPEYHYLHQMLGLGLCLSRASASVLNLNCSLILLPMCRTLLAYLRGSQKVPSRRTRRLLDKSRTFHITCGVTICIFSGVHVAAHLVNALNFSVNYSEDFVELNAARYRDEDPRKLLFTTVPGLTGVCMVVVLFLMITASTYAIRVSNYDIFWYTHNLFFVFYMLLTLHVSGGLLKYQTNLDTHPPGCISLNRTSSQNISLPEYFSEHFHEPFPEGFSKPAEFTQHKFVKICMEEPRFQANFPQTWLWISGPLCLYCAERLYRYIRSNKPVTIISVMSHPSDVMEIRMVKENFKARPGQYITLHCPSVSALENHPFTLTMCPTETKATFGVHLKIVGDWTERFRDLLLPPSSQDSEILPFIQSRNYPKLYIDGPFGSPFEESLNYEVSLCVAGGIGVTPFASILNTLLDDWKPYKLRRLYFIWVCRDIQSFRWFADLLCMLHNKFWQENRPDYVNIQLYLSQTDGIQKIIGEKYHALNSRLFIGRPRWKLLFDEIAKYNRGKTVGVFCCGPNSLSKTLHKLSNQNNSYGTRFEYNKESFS

[19] = molecular target: NADPH oxidase 5 (Homo sapiens) (UniProt Q96PH1); experiment: NOX5-dependent H2O2 signal modulators, primary screen, NOX inhibitor project, cell-based, HEK293-NOX5, Amplex Red fluorescence (AID 1161); settings: HEK293-NOX5, ionomycin, 45 min, higher = more signal
NADPH oxidase 5 (Homo sapiens), sequence (Q96PH1 whole entry, looked up): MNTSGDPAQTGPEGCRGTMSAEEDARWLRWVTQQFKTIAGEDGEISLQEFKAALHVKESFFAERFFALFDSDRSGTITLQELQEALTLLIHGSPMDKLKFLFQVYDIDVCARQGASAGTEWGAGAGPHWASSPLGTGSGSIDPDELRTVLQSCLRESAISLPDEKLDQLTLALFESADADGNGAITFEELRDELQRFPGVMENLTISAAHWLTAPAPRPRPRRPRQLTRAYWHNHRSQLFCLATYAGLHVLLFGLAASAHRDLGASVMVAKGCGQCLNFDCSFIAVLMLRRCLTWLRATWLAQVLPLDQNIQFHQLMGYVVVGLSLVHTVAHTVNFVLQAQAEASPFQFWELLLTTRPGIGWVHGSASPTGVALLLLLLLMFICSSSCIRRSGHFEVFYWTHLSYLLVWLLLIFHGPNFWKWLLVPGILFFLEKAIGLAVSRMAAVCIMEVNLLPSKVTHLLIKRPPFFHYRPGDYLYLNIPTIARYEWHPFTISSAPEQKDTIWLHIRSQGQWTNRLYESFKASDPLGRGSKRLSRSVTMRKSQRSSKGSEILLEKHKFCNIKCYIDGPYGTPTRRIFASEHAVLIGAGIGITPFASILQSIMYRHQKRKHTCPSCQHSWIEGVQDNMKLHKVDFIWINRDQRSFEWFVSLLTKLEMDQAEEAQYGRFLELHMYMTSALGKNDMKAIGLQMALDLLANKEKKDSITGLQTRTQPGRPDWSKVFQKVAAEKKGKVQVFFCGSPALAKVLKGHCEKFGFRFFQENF

[20] = A549 cell viability effects, profiling panel, calcein-AM fluorescence, 48 h, basal (AID 1162); settings: higher = more signal; further: test concentration not given here

COC(=O)C1=CC(CCCO)=CC(C2CC2)N(Cc2cc3c(cc2Br)OCO3)C=C1C(=O)OC (stereo not given)
composite z-score [1]: 0.135 | z-score [2]: -2.77 (inactive) | z-score [3]: 0.389 (inactive) | z-score [4]: -0.562 (inactive) | composite z-score [5]: 1.22 | composite z-score [6]: 0.143 | composite z-score (Torsin-1A (Homo sapiens) [7]): 0.777 | composite z-score (Torsin-1A (Homo sapiens) [8]): 1.61 | composite z-score [9]: -0.593 | z-score [10]: 1.55 (inactive) | composite z-score [11]: 0.248 | z-score [12]: 2.31 (inactive) | z-score [13]: -1.2 (inactive) | z-score [14]: -0.183 (inactive) | z-score [15]: -0.951 (inactive) | z-score [16]: 0.771 | z-score [17]: 0.0713 (inactive) | z-score [18]: 1.24 (inactive) | z-score [19]: 1.91 | z-score [20]: 0.589

CCOC(=O)C[C@H]1[C@H](OC(=O)c2ccc(-c3ccccc3)cc2)[C@@H](NC(=O)c2ccccc2)c2cc(OCCCO)ccc2N1C(=O)c1ccccc1
composite z-score [1]: 0.15 | z-score [2]: -2.94 (inactive) | z-score [3]: 0.251 (inactive) | z-score [4]: -0.843 (inactive) | composite z-score [5]: 0.0439 | composite z-score [6]: 0.105 | composite z-score (Torsin-1A (Homo sapiens) [7]): 0.217 | composite z-score (Torsin-1A (Homo sapiens) [8]): 0.792 | composite z-score [9]: 0.082 | z-score [10]: 2.36 (inactive) | composite z-score [11]: 0.167 | z-score [12]: 0.788 (inactive) | z-score [13]: -0.846 (inactive) | z-score [14]: -0.0889 (inactive) | z-score [15]: -1.09 (inactive) | z-score [16]: 1.58 | z-score [17]: 2.09 (inactive) | z-score [18]: 1.32 (inactive) | z-score [19]: 3.5 | z-score [20]: 0.769

COc1ccc([Si](C)(C)[C@@H]2[C@@H](CC(=O)N3CCC[C@H]3CO)O[C@]3(C(=O)N(Cc4ccc(N5CCC5=O)cc4)c4ccccc43)[C@H]2C)cc1
composite z-score [1]: 0.0507 | z-score [2]: -1.8 (inactive) | z-score [3]: 0.861 (inactive) | z-score [4]: -1.19 (inactive) | composite z-score [5]: 0.761 | composite z-score [6]: 0.027 | composite z-score (Torsin-1A (Homo sapiens) [7]): 0.572 | composite z-score (Torsin-1A (Homo sapiens) [8]): 0.409 | composite z-score [9]: 1.55 | z-score [10]: 0.436 (inactive) | composite z-score [11]: 0.156 | z-score [12]: 7.47 (inactive) | z-score [13]: 1.49 (inactive) | z-score [14]: -0.836 (inactive) | z-score [15]: 0.77 (inactive) | z-score [16]: 0.127 | z-score [17]: 2.99 (inactive) | z-score [18]: 1.58 (inactive) | z-score [19]: 4.86 | z-score [20]: -0.639

C[C@@H](OCc1ccccc1)C1NC(=O)[C@@]23C(=O)N[C@@H](Cc4ccccc4)C2[C@H](C)[C@@]2(C)O[C@H]2C3/C=C/C/C=C\CNC(=O)[C@@H]2CCCN2C1=O (stereo not given in full)
composite z-score [1]: -0.13 | z-score [2]: -0.866 (inactive) | z-score [3]: 2.13 (inactive) | z-score [4]: -1.55 (inactive) | composite z-score [5]: -0.9 | composite z-score [6]: -0.192 | composite z-score (Torsin-1A (Homo sapiens) [7]): -0.0343 | composite z-score (Torsin-1A (Homo sapiens) [8]): 1.12 | composite z-score [9]: 0.558 | z-score [10]: 2.21 (inactive) | composite z-score [11]: -0.239 | z-score [12]: 1.49 (inactive) | z-score [13]: 0.0899 (inactive) | z-score [14]: 0.933 (inactive) | z-score [15]: 0.231 (inactive) | z-score [16]: 0.663 | z-score [17]: -0.0597 (inactive) | z-score [18]: 0.397 (inactive) | z-score [19]: -0.915 | z-score [20]: 0.791

CCOC(=O)C[C@H]1[C@H](OC(=O)c2ccc(C(=O)c3ccccc3)cc2)[C@@H](NC(=O)Cc2ccc(OC)cc2)c2cc(OCCCO)ccc2N1C(=O)Cc1ccc(OC)cc1
composite z-score [1]: 0.296 | z-score [2]: -0.69 (inactive) | z-score [3]: 2.14 (inactive) | z-score [4]: -0.899 (inactive) | composite z-score [5]: 0.598 | composite z-score [6]: -0.122 | composite z-score (Torsin-1A (Homo sapiens) [7]): 0.226 | composite z-score (Torsin-1A (Homo sapiens) [8]): 0.413 | composite z-score [9]: 0.697 | z-score [10]: 1.89 (inactive) | composite z-score [11]: 0.357 | z-score [12]: 4.37 (inactive) | z-score [13]: -0.625 (inactive) | z-score [14]: 0.0901 (inactive) | z-score [15]: -1.14 (inactive) | z-score [16]: 1 | z-score [17]: 0.676 (inactive) | z-score [18]: 0.79 (inactive) | z-score [19]: 1.52 | z-score [20]: 2.13

CO[C@H]1O[C@H](CO)[C@@H](OC(=O)Nc2ccccc2)[C@H](OC(=O)Nc2ccc3c(c2)OCO3)[C@H]1OC(=O)Nc1ccc2c(c1)OCO2
composite z-score [1]: 0.229 | z-score [2]: -3.58 (inactive) | z-score [3]: 0.754 (inactive) | z-score [4]: -2.46 (inactive) | composite z-score [5]: 0.142 | composite z-score [6]: -0.018 | composite z-score (Torsin-1A (Homo sapiens) [7]): 0.505 | composite z-score (Torsin-1A (Homo sapiens) [8]): 0.781 | composite z-score [9]: 0.739 | z-score [10]: 2.12 (inactive) | composite z-score [11]: 0.57 | z-score [12]: 4.45 (inactive) | z-score [13]: -0.359 (inactive) | z-score [14]: 0.0835 (inactive) | z-score [15]: -1.81 (inactive) | z-score [16]: 1.21 | z-score [17]: -3.84 (inactive) | z-score [18]: -3.08 (inactive) | z-score [19]: -2.05 | z-score [20]: 0.275

COc1ccc([Si](C)(C)[C@H]2[C@H](CC(=O)N3Cc4ccccc4C[C@H]3CO)O[C@@]3(C(=O)N(Cc4cccc(N5C(=O)COc6ccccc65)c4)c4ccccc43)[C@@H]2C)cc1
composite z-score [1]: 0.283 | z-score [2]: -3.87 (inactive) | z-score [3]: 3.47 (inactive) | z-score [4]: -1.86 (inactive) | composite z-score [5]: 0.22 | composite z-score [6]: -0.0986 | composite z-score (Torsin-1A (Homo sapiens) [7]): 0.562 | composite z-score (Torsin-1A (Homo sapiens) [8]): 0.212 | composite z-score [9]: 2 | z-score [10]: 0.578 (inactive) | composite z-score [11]: -0.0035 | z-score [12]: 3.46 (inactive) | z-score [13]: 1.76 (inactive) | z-score [14]: 1.69 (inactive) | z-score [15]: 1.04 (inactive) | z-score [16]: 0.0515 | z-score [17]: -1.37 (inactive) | z-score [18]: -0.307 (inactive) | z-score [19]: -2.34 | z-score [20]: 0.486

CO[C@H]1O[C@H](CO)[C@@H](OC(=O)CCc2ccccc2)[C@@H]2OC(=O)[C@H](Cc3ccccc3)C/C=C/C[C@@H](Cc3ccccc3)C(=O)O[C@@H]12
composite z-score [1]: -0.221 | z-score [2]: -3.09 (inactive) | z-score [3]: -0.552 (inactive) | z-score [4]: -1.18 (inactive) | composite z-score [5]: -0.804 | composite z-score [6]: -0.179 | composite z-score (Torsin-1A (Homo sapiens) [7]): 0.0387 | composite z-score (Torsin-1A (Homo sapiens) [8]): 0.0489 | composite z-score [9]: -0.214 | z-score [10]: 2.35 (inactive) | composite z-score [11]: -0.243 | z-score [12]: 6.07 (inactive) | z-score [13]: 0.389 (inactive) | z-score [14]: -1.06 (inactive) | z-score [15]: -1.83 (inactive) | z-score [16]: 0.939 | z-score [17]: 1.59 (inactive) | z-score [18]: 1.26 (inactive) | z-score [19]: 0.751 | z-score [20]: 1.38
